Experimental data: article PMC5700166

What follows are sequences tested against T1, GST-Dm-Relish (Drosophila melanogaster, UniProt Q94527 99-473) (assay: protein-binding microarray (PBM); PBM: ~300 nM protein, 6 mM HEPES pH 7.8, 80 mM KCl, 0.5 mM EDTA, 0.5 mM EGTA, 6% glycerol, 35 ng/ul poly-dIdC, 1% milk, 1 h, room temperature; Ap Aiptasia and Nv Nematostella (sea anemones) / Co Capsaspora / Aq Amphimedon (sponge) / Dm Drosophila / Hu human; RHD is the Rel homology domain; high values mean tight binding). Details: dsDNA, one strand shown.
T1 sequence: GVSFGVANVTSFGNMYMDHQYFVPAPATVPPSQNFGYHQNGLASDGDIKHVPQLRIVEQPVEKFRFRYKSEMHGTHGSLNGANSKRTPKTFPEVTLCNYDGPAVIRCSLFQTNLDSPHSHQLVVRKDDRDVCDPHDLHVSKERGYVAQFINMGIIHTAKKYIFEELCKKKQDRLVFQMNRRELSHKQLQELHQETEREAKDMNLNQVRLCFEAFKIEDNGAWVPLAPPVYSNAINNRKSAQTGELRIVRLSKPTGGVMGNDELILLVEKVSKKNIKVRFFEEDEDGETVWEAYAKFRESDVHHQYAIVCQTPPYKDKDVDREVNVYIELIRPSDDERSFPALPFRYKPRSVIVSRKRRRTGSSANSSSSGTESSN
With “CCGATTAACATCAGGGGAAGATATGATGTTAATCGGGTCTTGATTCGCTTGACGCTGCTG” the binding signal was 4.01 z-score.
In the case of “CCGATTAACATCAGAAAATCCCCTGATGTTAATCGGGTCTTGATTCGCTTGACGCTGCTG”, the binding signal is reported as 9.8 z-score.
In the case of “CCGATTAACATCAGGATGCCCCCTGATGTTAATCGGGTCTTGATTCGCTTGACGCTGCTG”, the binding signal is reported as 4.63 z-score.
Sequence “CCGATTAACATCAAATTTTCCCGTGATGTTAATCGGGTCTTGATTCGCTTGACGCTGCTG” has a binding signal of 3.36 z-score.
Sequence “CCGATTAACATCAGGGGAGTTACTGATGTTAATCGGGTCTTGATTCGCTTGACGCTGCTG” has a binding signal of 7.83 z-score.
For “CCGATTAACATCACGGGGGATTCTGATGTTAATCGGGTCTTGATTCGCTTGACGCTGCTG”, the binding signal was 7.96 z-score.
“CCGATTAACATCAATTATTCCCCTGATGTTAATCGGGTCTTGATTCGCTTGACGCTGCTG” was tested, and the binding signal was 5.24 z-score.
“CCGATTAACATCAGGGACTGCCCTGATGTTAATCGGGTCTTGATTCGCTTGACGCTGCTG” gave a binding signal of 4.22 z-score.
With “CCGATTAACATCAGATTCCCCCATGATGTTAATCGGGTCTTGATTCGCTTGACGCTGCTG” the binding signal was 5.21 z-score.
With “CCGATTAACATCAAGAACTTCCCTGATGTTAATCGGGTCTTGATTCGCTTGACGCTGCTG” the binding signal was 2.86 z-score.
Work on “CCGATTAACATCAAATATCCCCATGATGTTAATCGGGTCTTGATTCGCTTGACGCTGCTG” yielded a binding signal of 4.81 z-score.
Work on “CCGATTAACATCAGGGAATTTACTGATGTTAATCGGGTCTTGATTCGCTTGACGCTGCTG” yielded a binding signal of 6.87 z-score.
Work on “CCGATTAACATCAGCGATTCCCCTGATGTTAATCGGGTCTTGATTCGCTTGACGCTGCTG” yielded a binding signal of 3.63 z-score.
Work on “CCGATTAACATCAGAATATCCCCTGATGTTAATCGGGTCTTGATTCGCTTGACGCTGCTG” yielded a binding signal of 6.49 z-score.
“CCGATTAACATCAGGGACTTTCATGATGTTAATCGGGTCTTGATTCGCTTGACGCTGCTG” gave a binding signal of 5.59 z-score.
Sequence “CCGATTAACATCAGGGGGTTTGATGATGTTAATCGGGTCTTGATTCGCTTGACGCTGCTG” has a binding signal of 5.81 z-score.
“CCGATTAACATCAAATTCCCCCCTGATGTTAATCGGGTCTTGATTCGCTTGACGCTGCTG” gave a binding signal of 8.4 z-score.
For “CCGATTAACATCACTAAATCCCCTGATGTTAATCGGGTCTTGATTCGCTTGACGCTGCTG”, the binding signal was 6.49 z-score.
“CCGATTAACATCAGGAACTTCCCTGATGTTAATCGGGTCTTGATTCGCTTGACGCTGCTG” showed a binding signal of 4.4 z-score.
“CCGATTAACATCAAATTTCCCTATGATGTTAATCGGGTCTTGATTCGCTTGACGCTGCTG” showed a binding signal of 2.55 z-score.
“CCGATTAACATCAGGGAAAACCCTGATGTTAATCGGGTCTTGATTCGCTTGACGCTGCTG” gave a binding signal of 9.01 z-score.
“CCGATTAACATCAGGGGGAACGATGATGTTAATCGGGTCTTGATTCGCTTGACGCTGCTG” showed a binding signal of 2.42 z-score.
“CCGATTAACATCAGGGAATTTGATGATGTTAATCGGGTCTTGATTCGCTTGACGCTGCTG” showed a binding signal of 2.77 z-score.
“CCGATTAACATCAGGATCCCCCCTGATGTTAATCGGGTCTTGATTCGCTTGACGCTGCTG” gave a binding signal of 8.78 z-score.
In the case of “CCGATTAACATCAAATAAACCCCTGATGTTAATCGGGTCTTGATTCGCTTGACGCTGCTG”, the binding signal is reported as 6.13 z-score.
With “CCGATTAACATCAAATTCCCGCCTGATGTTAATCGGGTCTTGATTCGCTTGACGCTGCTG” the binding signal was 3.49 z-score.
“CCGATTAACATCACGAAACCCCCTGATGTTAATCGGGTCTTGATTCGCTTGACGCTGCTG” showed a binding signal of 8.51 z-score.
For “CCGATTAACATCAGGGAAAATTATGATGTTAATCGGGTCTTGATTCGCTTGACGCTGCTG”, the binding signal was 2.28 z-score.
“CCGATTAACATCACTGGATTCCCTGATGTTAATCGGGTCTTGATTCGCTTGACGCTGCTG” gave a binding signal of 4.48 z-score.
Work on “CCGATTAACATCAGGGAAACTAATGATGTTAATCGGGTCTTGATTCGCTTGACGCTGCTG” yielded a binding signal of 1.22 z-score.
With “CCGATTAACATCAAGCAATCCCCTGATGTTAATCGGGTCTTGATTCGCTTGACGCTGCTG” the binding signal was 5.11 z-score.
“CCGATTAACATCAGGGGATTGTATGATGTTAATCGGGTCTTGATTCGCTTGACGCTGCTG” was tested, and the binding signal was 4.19 z-score.
In the case of “CCGATTAACATCACTATATCCCCTGATGTTAATCGGGTCTTGATTCGCTTGACGCTGCTG”, the binding signal is reported as 2.01 z-score.
Sequence “CCGATTAACATCAAGTTCCCCCATGATGTTAATCGGGTCTTGATTCGCTTGACGCTGCTG” has a binding signal of 4.93 z-score.
Sequence “CCGATTAACATCAAGGGTGGGAATGATGTTAATCGGGTCTTGATTCGCTTGACGCTGCTG” has a binding signal of 1.66 z-score.
Work on “CCGATTAACATCAGAGCTCCCCCTGATGTTAATCGGGTCTTGATTCGCTTGACGCTGCTG” yielded a binding signal of 1.98 z-score.
With “CCGATTAACATCACACATCCCCCTGATGTTAATCGGGTCTTGATTCGCTTGACGCTGCTG” the binding signal was 3.19 z-score.
